This note sets out measurements from PubChem BioAssay AID504850 (National Center for Advancing Translational Sciences (NCATS), 2011).

In all, about 2,300 compounds went through this assay and about 1,200 (52%) were called active. About 34% were inconclusive and are not listed. So high a share suggests a set chosen from earlier hits. The list shows a part of the results. Unmarked numbers belong to inactive results. Calls follow the shape of the dose curve; as a rule, active = well fitted inhibition curve with a large enough effect; inconclusive = small, poorly fitted or top-dose-only effect, or effect the other way; inactive = no such curve, though single readings can be large or run the other way.
% is scaled to controls: 0 for no effect and ±100 for the full control effect; potency is read from the fitted curve at half-maximal effect.

This assay is described as follows: Confirmation screen for delayed death inhibitors of the malarial parasite plastid, 48 hour incubation. Also: nearly all actives have a fitted effect of over 65% in size. The note with it: P. falciparum-infected erythrocytes, luciferase growth; series mostly up to 28.7 µM; activity change, negative = inhibition: at the top concentration. The text has this: The goal of this screen is to discover new antimalarial compounds that act by inhibiting the development of the apicoplast in the malarial parasite Plasmodium falciparum. The biochemical processes that make this organelle essential for erythrocytic stage parasites are not well understood. However, antibiotics, such as azithromycin and tetracycline, which target the apicoplast translational machinery, have a potent antimalarial effect. […] We have developed a cell-based assay that measures parasite growth based on the expression of an integrated copy of a firefly luciferase reporter. To detect small molecules that cause this "delayed death phenotype, erythrocytes infected with the luciferase-expressing parasites were incubated with compounds for either one or two generations, corresponding to 48 and 96 hours, respectively. Compounds that inhibit parasite growth in the second generation, but not the first, should be enriched in antimalarials that target the apicoplast. Growth inhibition is detected by a decrease in luciferase activity. MLPCN Grant: R21 NS059500 Assay Provider: David Fidock and Eric Ekland, Columbia University Keywords: NIH Roadmap, MLPCN, MLI, MLSMR, qHTS, NCGC, qHTS, malaria, luciferase, viability
Four microliters of culture medium (RPMI 1640 with 0.5% w/v Albumax (GIBCO), 24 mM sodium bicarbonate and 10 ug/mL gentamycin) were dispensed by a Multi-drop Combi into white solid 1536-well plates (Grenier) and 23 nL compound was added by a pin tool. Four microliters of infected erythrocytes (2% hematocrit, 0.1% parasitemia final concentration) in culture medium were dispensed and the plates incubated for 48 hours at 37 C in 5% CO2. Two microliters of luciferase detection reagent was added and luminescence was detected by a ViewLux (PerkinElmer) reader.
For `CCCCNC(=O)c1ccc(CS(=O)(=O)c2cccc(C(F)(F)F)c2)o1`, the “activity change, negative = inhibition” value was -12.9%.

As for `O=C(C[n+]1cc(Br)cc2ccccc21)c1ccccc1`, the Potency was 10 µM (active).

On to `Nc1nc(C2CC2)c(Sc2sc(N)nc2C2CC2)s1`, for which the “activity change, negative = inhibition” value was -10.8%.

As to `COc1cc2cc[n+](Cc3ccc([N+](=O)[O-])cc3)cc2cc1OC`, the Potency was 5.01 µM (active).

Consider `Cc1nn(Cc2ccccc2Cl)c(C)c1C(=O)Nc1nnc(C2CC2)s1`, for which the Potency is 11.2 µM (active).

Consider `C=CCNC(=O)c1onc(CSc2ccc(F)c(F)c2)c1C(=O)O`, for which the “activity change, negative = inhibition” value was -2.36%.

As for `COc1ccc(/C=C/C(=O)c2ccc([N+](=O)[O-])o2)cc1OC`, the Potency was 11.2 µM (active).

On to `CCc1ccc(C2c3[nH]c4ccccc4c3CCN2C(=O)c2cc(C)nn2C)cc1` (stereo unspecified), for which the Potency was 5.01 µM (active).

For `CCOC(=O)C1=C(C)NC(C)=C(C(=O)OCC)C1c1cc(N)ccc1OC(F)F`, the Potency is 5.62 µM (active).

As for `OC(c1cc(C(F)(F)F)nc2c(Cl)cc(Cl)cc12)C1CCCCN1` (stereo unspecified), the Potency is 0.0282 µM (active).

In the case of `CC(Oc1ccccc1F)C(=O)Nc1ccc2ccccc2c1` (stereo unspecified), the “activity change, negative = inhibition” value was 34.4%.

Regarding `Cc1ccc(S(=O)(=O)N(Cc2ccccc2)C(C)C)cc1`, the “activity change, negative = inhibition” value is -11.4%.

With `C/C=C(\C)C(=O)NCCN1C2=NC[C@H](Cc3ccccc3)N2C[C@H]1Cc1ccc(O)cc1`, the Potency is 11.2 µM (active).

As to `O=C(CN1CCCCC1)N/N=C/c1ccc(Cl)cc1`, the “activity change, negative = inhibition” value was 4.48%.

For the compound `Nc1ccc2nc(-c3ccc(-c4nc5ccc(N)cc5[nH]4)cc3)[nH]c2c1`, the Potency was 7.08 µM (active).

For `Cc1c(C(=O)N2CCN(c3ccc([N+](=O)[O-])cc3)CC2)sc2ncn(CC(=O)N3CCOCC3)c(=O)c12`, the Potency was 12.6 µM (active).

For the compound `Cc1ccccc1C(=O)Nc1ccc2c(c1)CCCN2C(=O)c1cccs1`, the Potency is 12.6 µM (active).

In the case of `COc1ccc(Nc2cc(Cl)ccc2C(=O)O)cn1`, the “activity change, negative = inhibition” value was -43.1%.

As for `Cc1c(CCO)sc[n+]1CC(=O)OCCC12CC3CC(CC(C3)C1)C2`, the Potency is 8.91 µM (active).

For the compound `CCc1ccc(/C=C/c2c[nH]c3ccccc23)[n+](CC)c1`, the Potency was 0.126 µM (active).

For the compound `CC(C)CC1NC(=S)N(Cc2ccccc2)C1=O` (stereo unspecified), the Potency was 5.01 µM (active).

As to `CC(C)Cc1ccc(CN2CCCC(NC(=O)CCn3cnnn3)C2)cc1` (stereo unspecified), the “activity change, negative = inhibition” value was -7.89%.

Take `CCOC(=O)Nc1ccc2c(CNC(C)c3ccccc3OC)cc(=O)oc2c1` (stereo unspecified): the Potency was 14.1 µM (active).

On to `O=C(NC1CCCC1)C(c1ccncc1)N(Cc1ccco1)C(=O)c1ccc(-c2ccccc2)[nH]1` (stereo unspecified), for which the Potency was 11.2 µM (active).

Take `CN(c1ccccc1)S(=O)(=O)c1ccc(NC(=O)c2nc(S(C)(=O)=O)ncc2Cl)cc1`: the “activity change, negative = inhibition” value was -6.44%.

`O=C(c1ccc(CS(=O)c2ccccc2Cl)o1)N1CCN(c2ccccn2)CC1` (stereo unspecified): the Potency was 11.2 µM (active).

As for `CCOC(=O)c1c(NC(=O)c2c(-c3ccccc3)noc2C)sc(C)c1-c1ccccc1`, the Potency is 6.31 µM (active).

As for `CC(=O)Nc1sc2c(c1-c1nc3ccccc3s1)CCN(C(C)C)C2`, the Potency was 4.47 µM (active).

As for `Fc1ccc(CNc2ccc(N3CCN(Cc4ccccc4)CC3)cc2)cc1`, the Potency is 12.6 µM (active).

`COc1ccccc1-c1cc(C(=O)N/N=C/c2sccc2C)c2ccccc2n1`: the Potency is 3.98 µM (active).

With `O=C(NCc1ccccc1)C1=C[C@@H](c2coc3ccccc3c2=O)C[C@@H](OCc2ccc(CO)cc2)O1`, the Potency was 10 µM (active).

Consider `Cc1ccc2c(c1)C1CC(C)(O2)N(c2cccc(C(=O)N3CCN(c4ccccn4)CC3)c2)C(=O)N1` (stereo unspecified), for which the Potency is 12.6 µM (active).

As for `C[C@H](NC(=O)c1nc[nH]c1C(=O)N[C@H](C)c1ccccc1)C(=O)OCc1ccccc1`, the “activity change, negative = inhibition” value was -22.9%.

In the case of `CC(C)/C=C/CN1CCN(CCCc2ccccc2)C(CCO)C1` (stereo unspecified), the Potency is 12.6 µM (active).

On to `CCc1c(C)nc2nc(SCc3ccccc3Cl)[nH]n2c1=O`, for which the “activity change, negative = inhibition” value was -18.3%.

For the compound `COC(=O)c1c(-c2ccccc2)csc1NC(=O)c1c(-c2ccccc2)noc1C`, the Potency was 14.1 µM (active).

With `O=C1c2cccc3cc([N+](=O)[O-])cc(c23)C(=O)N1CCN1CCCC1`, the Potency was 10 µM (active).

For the compound `CCOc1ccc(N(C)C(=O)CCc2nnc3ccc(N4CCCCC4)nn23)cc1`, the Potency was 11.2 µM (active).

Take `c1ccc(SCc2cn(C[C@H]3CC[C@@H]([C@@H]4CC[C@H](Cn5cc(CSc6ccccc6)nn5)O4)O3)nn2)cc1`: the Potency was 14.1 µM (active).

`COc1ccc(N2CCN(C(=O)CSc3nc4cc(OC)c(OC)cc4cc3C#N)CC2)cc1`: the Potency is 7.94 µM (active).

With `C=C1c2c(Cl)ccc(O)c2C(O)=C2C(=O)[C@@]3(O)C(O)=C(C(N)=O)C(=O)[C@@H](N(C)C)[C@@H]3[C@@H](O)[C@H]12`, the Potency is 4.47 µM (active).

As to `Cc1ccc(-n2nnnc2SCC(=O)Nc2ccccc2-c2ccccc2)cc1C`, the “activity change, negative = inhibition” value is -14.7%.

On to `COc1ccc(NC(=O)c2cc([N+](=O)[O-])ccc2N2CCN(C)CC2)cc1`, for which the “activity change, negative = inhibition” value is -7.89%.

Take `COc1cccc(NC(=O)CSc2nc3ccccc3nc2N2CCCC2)c1`: the Potency is 14.1 µM (active).

Take `Cc1ccc(C)c(-c2cc(C(=O)NNC(=S)NCC(C)C)c3ccccc3n2)c1`: the Potency was 14.1 µM (active).

For the compound `Cc1cc(NC(=O)CSc2sc3c(O)cc(=O)[nH]c3c2C#N)ccc1Br`, the Potency is 14.1 µM (active).
